Source: PubChem BioAssay
ALDH1A1 inh – blocks purified human ALDH1A1 activity; P00352; Purified ALDH1A1, NADH fluorescence, propionaldehyde substrate; Potency, µM (titrated, usually from 75.3 µM), inactives show top-dose activity, negative = inhibition, usual class: inhibitors; 7.3% of 220,000 active; AID 1030;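 note: potency is the fitted concentration of half-maximal effect; plate controls were no enzyme wells and a reference inhibitor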
IMPase cell inh – membrane-permeable compound that blocks inositol monophosphatase; P97697; inhibition (IP1 accumulation), % at 46.1 µM; 120,000 tested, under 10 active; CHO-M1 cells, IP1 accumulation, HTRF TR-FRET ratio; active = well fitted curve in the direction sought with a large enough effect in the signal ratio, not every such curve was filed as active; inconclusive = small, poorly fitted or top-dose-only effect, or a change in a side signal; inactive = no such curve, though single readings can be large or run the other way; the % refers to the signal ratio;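 note: cells stimulated with carbachol in lithium chloride buffer; plate controls were DMSO basal wells for no effect and reference inhibitor wells for full effect; higher means more IMPase inhibition seen as more IP1 and lower FRET ratio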
Target sequence (P97697 whole entry, looked up): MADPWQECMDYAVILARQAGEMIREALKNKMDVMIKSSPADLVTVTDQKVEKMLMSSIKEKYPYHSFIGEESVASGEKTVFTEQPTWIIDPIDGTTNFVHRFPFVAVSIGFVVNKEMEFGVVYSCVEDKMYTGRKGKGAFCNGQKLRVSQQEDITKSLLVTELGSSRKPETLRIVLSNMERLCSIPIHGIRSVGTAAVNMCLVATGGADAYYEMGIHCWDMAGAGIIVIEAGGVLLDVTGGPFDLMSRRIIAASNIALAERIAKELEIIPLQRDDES
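In this qHTS, compounds (final up to 46 uM) act on CHO-M1 cells that are then activated through the M1 receptor with carbachol, in pH 7.4 buffer containing 50 mM LiCl, for 30 min. IP1 accumulation is quantified by the IP-One immunoassay.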
HPGD block – blocks human HPGD enzyme activity; P15428; purified HPGD, NADH fluorescence kinetic, PGE2 substrate; Potency, µM, without a hit: top-dose activity change, negative = inhibition, hits mostly inhibitors; 4.3% of 150,000 active; note: potency is the fitted concentration of half-maximal effect
Target sequence (P15428 whole entry, looked up): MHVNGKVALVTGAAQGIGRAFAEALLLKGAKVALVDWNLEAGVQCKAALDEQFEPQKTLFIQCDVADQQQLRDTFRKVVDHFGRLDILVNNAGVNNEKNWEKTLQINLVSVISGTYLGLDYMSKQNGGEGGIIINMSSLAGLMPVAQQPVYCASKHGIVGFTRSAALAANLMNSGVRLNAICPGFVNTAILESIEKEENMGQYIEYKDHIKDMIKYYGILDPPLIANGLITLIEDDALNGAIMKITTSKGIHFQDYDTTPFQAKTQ
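20 nM HPGD preincubated 15 min at room temperature with compound in 50 mM Tris-HCl pH 8, 0.01% Tween 20. Started with 1 mM NAD+ and 30 uM prostaglandin E2; NADH fluorescence (360/450 nm) read 5 times over 30-s intervals, last minus first.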
PNC assembly inh – inhibitors of perinucleolar compartment assembly; PC3M PTB-GFP, PNC prevalence imaging, 16 h; stronger effect = lower value; activity change (PNC), negative = inhibition, % at 10 µM; 3.1% of 140,000 active; AID 2417;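 active = readout at or below -70, meaning at least 70% loss of cells showing the perinucleolar compartment, a nuclear body marking cancer cells; inconclusive = readout between -30 and a set limit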;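 note: plate controls were DMSO wells for no effect and camptothecin positive control wells for full effect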
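PC3M cells stably expressing PTB-GFP, 750–1000 cells/well, treated 16 h at 37 °C with compound (23 nl of library stock), in duplicate. After paraformaldehyde fixation and Hoechst stain, imaged at 20x; PNC prevalence scored by image analysis.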
LMNA splice mod – modulators of lamin A splicing; AID 1487; 0.01% of 200,000 active; HeLa LMNA splicing GFP/RFP minigene ratio, 48 h; Potency, µM (titrated, usually from 46.1 µM), for the others: top-dose ratio change, negative = inhibition, usual class: inhibitors; active = well fitted inhibition curve with a large enough effect in the signal ratio, with a control signal flat, not every such curve was filed as active; inconclusive = small, poorly fitted or top-dose-only effect, or effect the other way, or a change in a side signal; the % refers to the signal ratio; note: potency is the fitted concentration of half-maximal effect
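Read-out is the ratio of GFP to DsRed2 object intensity, acquired by 488 nm laser-scanning cytometry on HeLa lamin A-EGFP minigene reporter cells. Compound incubation 48 hrs at 37 °C in Opti-MEM with 2% FBS; DMSO 0.5% final.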
Luc counter – Kinase-Glo luciferase inhibition (counter-screen); Kinase-Glo luciferase, ATP luminescence, 8 min; Potency, µM (doses to about 38.3 µM), without a hit: top-dose activity change, negative = inhibition, most hits filed as inhibitors; 0.28% of 200,000 active; AID 1379; active = well fitted inhibition curve with a large enough effect; inconclusive = small, poorly fitted or top-dose-only effect; note: potency is the fitted concentration of half-maximal effect; nearly all actives have a fitted effect of over 60% in size
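Compound is pinned into ATP-containing buffer (10 uM ATP, imidazole pH 7.2, 7 mM MgCl2). Kinase-Glo luciferase reagent is then added. Light output is recorded following an 8-min room-temperature incubation.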
* = called active by the depositor; [ ] = dose if it differs, or a comment. Rows were chosen to be rich in hits. Some 10% of all compounds tested hit in one or more screens of this group. Unless noted, calls come from the whole dose curve; as a rule, active = well fitted inhibition curve with a large enough effect (not every such curve was filed as active); inconclusive = small, poorly fitted or top-dose-only effect, or another doubt; inactive = no such curve, though single readings can be large or run the other way. Unless noted, % is set by controls: 0 for no effect and ±100 for the full control effect.

How did CCN1C(C)=C(C)S/C1=C1\SC(=S)N(N)C1=O do in these assays?
ALDH1A1 inh: 20µM*; Luc counter: -1.5%

How did Cc1ccc(-c2noc(CSc3nnc(Cc4ccccc4)n3-c3cccc(C)c3)n2)cc1 do in these assays?
ALDH1A1 inh: -10.8%; IMPase cell inh: 22.0; HPGD block: -12.6%; PNC assembly inh: inconclusive; LMNA splice mod: inconclusive; Luc counter: -6.2%

How did COc1ccccc1N1CCN(C(CNS(=O)(=O)c2cc(F)ccc2F)c2cccnc2)CC1 (stereo not given) do in these assays?
ALDH1A1 inh: 20µM*; HPGD block: -10.2%; PNC assembly inh: 2.8; LMNA splice mod: 3.4%; Luc counter: 2.3%

Results for Oc1ccc(-c2n[nH]c(=S)n2-c2ccc3c(c2)OCCO3)cc1 ?
ALDH1A1 inh: 25.1µM*; HPGD block: 20µM*; PNC assembly inh: -28.2; LMNA splice mod: -8.9%; Luc counter: 0.8%

What do the screens show for `COC(=O)C(OC(=O)c1ccc(OC)cc1)C(=O)OC`?
ALDH1A1 inh: 11.6%; IMPase cell inh: 2.4; HPGD block: -8.4%; PNC assembly inh: -100.0*; LMNA splice mod: 8.2%; Luc counter: 2.4%

How did COc1cc(NC(=S)NCc2ccco2)cc(OC)c1 do in these assays?
ALDH1A1 inh: inconclusive; IMPase cell inh: -1.0; HPGD block: inconclusive; PNC assembly inh: inconclusive; LMNA splice mod: -5.2%; Luc counter: 1.0%

How did Cc1ccc(/C=C2/C(=O)N(c3ccccc3)C(=S)N2C)o1 do in these assays?
ALDH1A1 inh: 3.98µM*; HPGD block: -22.6%; PNC assembly inh: 15.6; LMNA splice mod: 3.8%; Luc counter: -4.9%

Results for COc1ccc(/C=C/C(=O)NCCN2CCOCC2)cc1OC ?
ALDH1A1 inh: inconclusive; LMNA splice mod: 0.0%[46 µM]; Luc counter: 3.9%

What do the screens show for `O=C(CSc1cccc[n+]1[O-])Nc1ccccc1Oc1ccccc1`?
ALDH1A1 inh: 14.1µM*; Luc counter: -2.2%

What do the screens show for `COc1cccc(-n2nnnc2S(C)(=O)=O)c1`?
ALDH1A1 inh: 1.26µM*; IMPase cell inh: 8.5; HPGD block: 20µM*; PNC assembly inh: inconclusive; LMNA splice mod: inconclusive; Luc counter: 4.1%

Results for OC[C@@H](O)C(O[C@@H]1O[C@@H](CO)[C@H](O)[C@H](O)[C@H]1O)[C@H](O)[C@@H](O)CO (stereo not given in full) ?
LMNA splice mod: 11.4%

What do the screens show for `CC(=O)c1cccc(NC=C2C(=O)OC3(CCCCC3)OC2=O)c1`?
ALDH1A1 inh: 2.24µM*; IMPase cell inh: 7.9; HPGD block: -26.3%; PNC assembly inh: 0.0; LMNA splice mod: -1.0%; Luc counter: -2.7%

What do the screens show for `CCn1c(N)c(C(=O)NCC2CCCO2)sc1=S` (stereo not given)?
ALDH1A1 inh: 8.91µM*; IMPase cell inh: 4.5; HPGD block: 6.31µM*; PNC assembly inh: -27.2; LMNA splice mod: 7.4%; Luc counter: -7.0%

What do the screens show for `COC(=O)[C@H](COC(C)(C)C)NC(=O)O[C@H]1C(=O)c2cc(OC)ccc2O[C@@H]1c1ccc(OC)c(Br)c1`?
ALDH1A1 inh: -12.2%; HPGD block: -11.8%; Luc counter: 3.1%

How did CS(=O)(=O)N(CC(=O)NCCSCc1ccco1)c1ccc2c(c1)OCO2 do in these assays?
ALDH1A1 inh: inconclusive; LMNA splice mod: 27.5%[46 µM]; Luc counter: -0.4%

What do the screens show for `O=C(OCc1nnc(-c2ccccc2)o1)c1cc2ccccc2cc1O`?
ALDH1A1 inh: 3.1%; LMNA splice mod: -3.4%[46 µM]; Luc counter: -2.0%

Results for C=CCn1c(N)c(C(=O)Nc2ccc(C)cc2)sc1=S ?
ALDH1A1 inh: 10.4%; IMPase cell inh: 2.4; HPGD block: -3.9%; PNC assembly inh: 37.7; LMNA splice mod: 14.9%; Luc counter: 0.6%

Results for COc1ccccc1C(=O)NC1(C(F)(F)F)C(=O)NC(C)=C1C#N (stereo not given) ?
IMPase cell inh: -20.9

Results for CCC(CC)C(=O)NCc1nc2cccnc2n1Cc1ccc(F)cc1 ?
LMNA splice mod: 19.4%[46 µM]

What do the screens show for `CCC(Sc1nc2ncccc2[nH]1)C(=O)Nc1ccccc1F` (stereo not given)?
LMNA splice mod: 2.1%[46 µM]

Results for COc1ccccc1NC(=O)c1ccc(-c2nn(C)c(=O)c3ccccc23)cc1 ?
ALDH1A1 inh: 6.3%; LMNA splice mod: inconclusive; Luc counter: -0.4%
